In the supplement of paper PMC12819154, “High-throughput peptide-centric local stability assay extends protein–ligand identification to membrane proteins, tissues and bacteria” (Nature Structural & Molecular Biology, 2025):

Chain of UniProt Q8TB40 (Q8TB40 whole entry): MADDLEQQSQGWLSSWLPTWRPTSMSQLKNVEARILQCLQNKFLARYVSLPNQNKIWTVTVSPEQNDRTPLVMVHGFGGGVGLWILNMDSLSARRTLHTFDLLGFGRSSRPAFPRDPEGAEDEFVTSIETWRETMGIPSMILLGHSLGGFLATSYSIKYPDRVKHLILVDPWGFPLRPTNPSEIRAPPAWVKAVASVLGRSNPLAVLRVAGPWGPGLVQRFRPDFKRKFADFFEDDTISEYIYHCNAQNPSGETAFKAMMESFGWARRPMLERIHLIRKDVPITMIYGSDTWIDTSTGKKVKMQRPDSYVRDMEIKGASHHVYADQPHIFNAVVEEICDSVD
Chain of UniProt Q6PHR2 (Q6PHR2 whole entry): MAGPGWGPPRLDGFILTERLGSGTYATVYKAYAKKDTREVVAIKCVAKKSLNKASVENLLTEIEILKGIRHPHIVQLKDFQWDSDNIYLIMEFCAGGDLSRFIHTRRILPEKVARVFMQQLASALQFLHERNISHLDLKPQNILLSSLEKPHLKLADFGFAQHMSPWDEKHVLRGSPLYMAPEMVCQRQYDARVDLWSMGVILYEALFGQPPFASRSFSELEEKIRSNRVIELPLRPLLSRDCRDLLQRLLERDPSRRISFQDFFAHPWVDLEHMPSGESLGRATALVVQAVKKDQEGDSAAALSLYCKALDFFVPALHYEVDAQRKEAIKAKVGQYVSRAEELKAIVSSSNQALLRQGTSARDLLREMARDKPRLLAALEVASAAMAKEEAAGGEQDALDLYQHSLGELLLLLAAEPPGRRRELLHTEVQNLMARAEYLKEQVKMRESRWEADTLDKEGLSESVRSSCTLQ
Chain of UniProt Q13163 (Q13163 whole entry): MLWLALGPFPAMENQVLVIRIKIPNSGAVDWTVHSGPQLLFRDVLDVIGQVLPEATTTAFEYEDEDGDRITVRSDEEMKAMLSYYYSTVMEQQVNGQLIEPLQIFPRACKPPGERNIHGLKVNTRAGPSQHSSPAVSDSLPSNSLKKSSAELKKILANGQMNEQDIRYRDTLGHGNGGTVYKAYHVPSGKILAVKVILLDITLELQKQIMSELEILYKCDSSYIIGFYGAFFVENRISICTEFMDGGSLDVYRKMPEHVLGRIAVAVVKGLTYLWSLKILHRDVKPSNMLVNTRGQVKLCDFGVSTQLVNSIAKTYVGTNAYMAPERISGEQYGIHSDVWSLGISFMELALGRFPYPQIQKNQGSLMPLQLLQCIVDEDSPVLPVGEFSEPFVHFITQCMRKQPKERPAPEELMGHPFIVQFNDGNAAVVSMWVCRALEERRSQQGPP
Chain of UniProt P06737 (P06737 whole entry): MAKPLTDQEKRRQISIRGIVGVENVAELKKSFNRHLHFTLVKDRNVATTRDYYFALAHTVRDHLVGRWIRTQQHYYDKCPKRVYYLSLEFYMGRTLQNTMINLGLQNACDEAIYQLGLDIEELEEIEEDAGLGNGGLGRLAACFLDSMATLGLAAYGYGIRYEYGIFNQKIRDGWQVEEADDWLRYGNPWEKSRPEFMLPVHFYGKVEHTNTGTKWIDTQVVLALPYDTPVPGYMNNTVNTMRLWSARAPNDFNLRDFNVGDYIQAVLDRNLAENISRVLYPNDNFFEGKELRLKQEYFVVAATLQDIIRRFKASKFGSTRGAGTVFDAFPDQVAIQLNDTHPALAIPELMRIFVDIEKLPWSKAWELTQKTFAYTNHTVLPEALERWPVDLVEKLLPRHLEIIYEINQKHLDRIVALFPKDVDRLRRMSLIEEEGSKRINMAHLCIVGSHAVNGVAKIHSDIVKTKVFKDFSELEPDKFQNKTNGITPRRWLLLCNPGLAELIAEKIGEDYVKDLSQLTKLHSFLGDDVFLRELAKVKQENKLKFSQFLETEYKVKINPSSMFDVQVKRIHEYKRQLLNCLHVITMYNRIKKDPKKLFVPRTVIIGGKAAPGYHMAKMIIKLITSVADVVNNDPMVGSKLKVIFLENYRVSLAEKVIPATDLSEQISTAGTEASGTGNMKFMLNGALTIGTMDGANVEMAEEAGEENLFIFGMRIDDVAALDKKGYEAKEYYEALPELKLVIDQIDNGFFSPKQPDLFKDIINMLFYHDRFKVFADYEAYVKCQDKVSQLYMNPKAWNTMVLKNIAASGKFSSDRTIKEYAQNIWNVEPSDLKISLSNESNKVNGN
Chain of UniProt P42684 (P42684 whole entry): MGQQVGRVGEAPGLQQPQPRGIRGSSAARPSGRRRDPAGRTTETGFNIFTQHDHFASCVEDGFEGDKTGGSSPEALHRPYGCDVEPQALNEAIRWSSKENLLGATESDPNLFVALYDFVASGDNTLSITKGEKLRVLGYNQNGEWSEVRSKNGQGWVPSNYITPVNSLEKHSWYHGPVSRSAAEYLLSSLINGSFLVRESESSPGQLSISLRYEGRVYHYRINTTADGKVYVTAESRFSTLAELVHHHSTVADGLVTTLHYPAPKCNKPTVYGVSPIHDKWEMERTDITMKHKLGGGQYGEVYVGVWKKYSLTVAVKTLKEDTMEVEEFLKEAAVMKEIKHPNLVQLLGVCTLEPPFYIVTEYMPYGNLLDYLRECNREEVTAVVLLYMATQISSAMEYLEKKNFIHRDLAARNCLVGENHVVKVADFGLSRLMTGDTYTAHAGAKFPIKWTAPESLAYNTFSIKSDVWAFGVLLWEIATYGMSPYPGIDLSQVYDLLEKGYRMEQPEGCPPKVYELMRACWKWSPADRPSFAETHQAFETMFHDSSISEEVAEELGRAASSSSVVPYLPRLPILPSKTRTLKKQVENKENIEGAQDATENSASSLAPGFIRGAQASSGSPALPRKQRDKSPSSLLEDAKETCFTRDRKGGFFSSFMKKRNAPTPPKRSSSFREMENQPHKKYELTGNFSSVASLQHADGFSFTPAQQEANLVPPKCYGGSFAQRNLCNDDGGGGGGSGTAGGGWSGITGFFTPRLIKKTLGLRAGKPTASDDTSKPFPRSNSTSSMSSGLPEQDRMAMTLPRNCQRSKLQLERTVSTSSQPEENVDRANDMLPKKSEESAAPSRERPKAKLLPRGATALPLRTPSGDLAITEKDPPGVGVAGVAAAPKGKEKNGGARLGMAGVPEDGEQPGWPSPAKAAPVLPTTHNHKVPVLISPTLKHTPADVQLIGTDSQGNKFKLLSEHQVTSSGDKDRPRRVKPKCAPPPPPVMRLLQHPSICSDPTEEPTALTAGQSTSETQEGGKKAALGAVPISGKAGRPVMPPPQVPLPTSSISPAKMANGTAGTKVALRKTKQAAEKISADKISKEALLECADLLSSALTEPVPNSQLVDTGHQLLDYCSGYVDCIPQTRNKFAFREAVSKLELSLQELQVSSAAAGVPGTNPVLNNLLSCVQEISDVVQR
Chain of UniProt O60674 (O60674 whole entry): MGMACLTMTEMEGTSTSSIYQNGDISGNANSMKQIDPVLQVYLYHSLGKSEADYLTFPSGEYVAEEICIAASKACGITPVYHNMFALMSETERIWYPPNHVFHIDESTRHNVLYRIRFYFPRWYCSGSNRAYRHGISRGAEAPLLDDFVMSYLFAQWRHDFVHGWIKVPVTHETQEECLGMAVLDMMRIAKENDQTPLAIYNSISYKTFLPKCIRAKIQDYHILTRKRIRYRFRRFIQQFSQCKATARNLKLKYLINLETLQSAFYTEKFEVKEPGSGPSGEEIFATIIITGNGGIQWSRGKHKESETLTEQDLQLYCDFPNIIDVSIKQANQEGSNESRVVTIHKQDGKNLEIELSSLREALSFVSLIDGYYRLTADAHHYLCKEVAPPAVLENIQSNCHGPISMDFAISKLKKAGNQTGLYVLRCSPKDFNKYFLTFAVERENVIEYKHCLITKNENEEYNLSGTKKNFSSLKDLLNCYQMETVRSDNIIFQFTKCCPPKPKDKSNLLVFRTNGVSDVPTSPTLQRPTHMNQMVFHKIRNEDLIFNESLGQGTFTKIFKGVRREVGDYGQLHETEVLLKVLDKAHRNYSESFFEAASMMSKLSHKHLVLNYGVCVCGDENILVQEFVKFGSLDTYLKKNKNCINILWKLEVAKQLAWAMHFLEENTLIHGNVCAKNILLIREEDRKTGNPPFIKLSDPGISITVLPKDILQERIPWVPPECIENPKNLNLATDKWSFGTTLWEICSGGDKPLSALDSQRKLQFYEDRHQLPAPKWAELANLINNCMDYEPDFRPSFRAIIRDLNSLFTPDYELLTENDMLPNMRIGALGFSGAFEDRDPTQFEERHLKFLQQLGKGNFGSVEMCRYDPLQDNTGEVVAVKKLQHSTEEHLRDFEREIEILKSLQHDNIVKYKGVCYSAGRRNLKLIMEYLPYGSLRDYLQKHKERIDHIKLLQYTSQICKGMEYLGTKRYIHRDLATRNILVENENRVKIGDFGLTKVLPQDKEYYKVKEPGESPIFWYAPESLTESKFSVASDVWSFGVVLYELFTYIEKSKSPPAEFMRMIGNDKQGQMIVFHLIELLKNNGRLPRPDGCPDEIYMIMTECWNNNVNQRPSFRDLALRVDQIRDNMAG
Chain of UniProt P42680 (P42680 whole entry): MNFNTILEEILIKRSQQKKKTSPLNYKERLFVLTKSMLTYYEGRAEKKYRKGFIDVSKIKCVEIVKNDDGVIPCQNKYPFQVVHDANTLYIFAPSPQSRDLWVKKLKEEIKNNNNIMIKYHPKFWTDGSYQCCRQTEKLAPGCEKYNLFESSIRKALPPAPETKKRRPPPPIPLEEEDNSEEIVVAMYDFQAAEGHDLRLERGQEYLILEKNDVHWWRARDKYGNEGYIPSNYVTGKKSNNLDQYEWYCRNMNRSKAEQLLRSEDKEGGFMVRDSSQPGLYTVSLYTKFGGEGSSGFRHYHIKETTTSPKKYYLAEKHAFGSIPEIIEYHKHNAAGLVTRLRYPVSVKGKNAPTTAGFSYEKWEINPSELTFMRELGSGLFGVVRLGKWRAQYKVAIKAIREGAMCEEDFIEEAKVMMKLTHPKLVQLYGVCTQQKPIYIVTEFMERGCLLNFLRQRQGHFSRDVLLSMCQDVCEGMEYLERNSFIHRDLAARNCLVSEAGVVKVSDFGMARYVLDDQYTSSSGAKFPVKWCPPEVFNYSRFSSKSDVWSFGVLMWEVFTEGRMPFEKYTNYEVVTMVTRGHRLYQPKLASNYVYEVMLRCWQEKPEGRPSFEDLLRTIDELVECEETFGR

The targets below were run with Cc1nc(Nc2ncc(C(=O)Nc3c(C)cccc3Cl)s2)cc(N2CCN(CCO)CC2)n1 [dasatinib] (assay: log2 fold change of tryptic peptide abundance, ligand vs vehicle (limited proteolysis) (log2 ratio); higher = more trypsin-susceptible (destabilized)). Conditions: ligand concentration: 5 uM; sample: K562 cleared lysate.
With “MAPK14 (peptide sequence: DLLIDEWK, peptide start residue: 331) (UniProt Q16539)” the log2 fold change was -1.32. “UniProt Q8NI60 (peptide sequence: VALLDFGATR, peptide start residue: 503)” showed a log2 fold change of -0.968. For “TNK1 (peptide sequence: VADFGLVRPLGGAR, peptide start residue: 261) (UniProt Q13470)”, the log2 fold change was -0.538. In the case of “TEC (peptide sequence: GCLLNFLR, peptide start residue: 448) (UniProt P42680)”, the log2 fold change is reported as -2.98. With “ABL2 (peptide sequence: NCLVGENHVVK, peptide start residue: 414) (UniProt P42684)” the log2 fold change was -2.95. In the case of “JAK1 (peptide sequence: NVLVESEHQVK, peptide start residue: 1008) (UniProt P23458)”, the log2 fold change is reported as -1.51. Work on “MAP4K3 (peptide sequence: RNPQEDFELIQR, peptide start residue: 10) (UniProt Q8IVH8)” yielded a log2 fold change of -1.06. With “Jak2 (peptide sequence: VLPQDKEYYK, peptide start residue: 1000) (UniProt O60674)” the log2 fold change was -0.993. In the case of “UniProt Q16512 (peptide sequence: VLLSEFRPSGELFAIK, peptide start residue: 629)”, the log2 fold change is reported as 1.18. “TYK2 (peptide sequence: EITQLSHLGQGTR, peptide start residue: 588) (UniProt P29597)” was tested, and the log2 fold change was -1.29. “MAP3K4 (peptide sequence: LGDFGCSVK, peptide start residue: 1479) (UniProt Q9Y6R4)” was tested, and the log2 fold change was -1.67. “CSK (peptide sequence: SGWALNMK, peptide start residue: 186) (UniProt P41240)” showed a log2 fold change of -0.697. Work on “PYGB (peptide sequence: GLAGLGDVAEVR, peptide start residue: 18) (UniProt P11216)” yielded a log2 fold change of -0.49. In the case of “ABHD4 (peptide sequence: VAGPWGPGLVQR, peptide start residue: 209) (UniProt Q8TB40)”, the log2 fold change is reported as 0.933. “PAK2 (peptide sequence: LLQTSNITK, peptide start residue: 105) (UniProt Q13177)” gave a log2 fold change of 0.206. “UniProt Q02750 (peptide sequence: SYMSPER, peptide start residue: 228)” was tested, and the log2 fold change was 1.37. “ULK3 (peptide sequence: VIELPLRPLLSR, peptide start residue: 230) (UniProt Q6PHR2)” was tested, and the log2 fold change was -0.336. “UniProt Q13188 (peptide sequence: AGNILLNTEGHAK, peptide start residue: 152)” gave a log2 fold change of -0.627. “ILK (peptide sequence: DFNEECPR, peptide start residue: 234) (UniProt Q13418)” gave a log2 fold change of 0.893. Target “UniProt Q9P289 (peptide sequence: GSFGEVFK, peptide start residue: 33)” has a log2 fold change of -0.606. With “UniProt P36507 (peptide sequence: KLEELELDEQQKK, peptide start residue: 40)” the log2 fold change was 0.445. With “RIPK2 (peptide sequence: KTEYPDVAWPLR, peptide start residue: 110) (UniProt O43353)” the log2 fold change was -1.34. With “UniProt Q13163 (peptide sequence: DVKPSNMLVNTR, peptide start residue: 283)” the log2 fold change was 1.77. “PYGL (peptide sequence: NLAENISR, peptide start residue: 271) (UniProt P06737)” was tested, and the log2 fold change was -0.422. “UniProt Q9Y2U5 (peptide sequence: LLGQGAFGR, peptide start residue: 361)” showed a log2 fold change of -0.631. For “PPAT (peptide sequence: TFIQPNMR, peptide start residue: 356) (UniProt Q06203)”, the log2 fold change was -0.503. “TAOK2 (peptide sequence: ELDNLQYR, peptide start residue: 299) (UniProt Q9UL54)” was tested, and the log2 fold change was 0.422. With “MAP4K5 (peptide sequence: LLTHTFVAQPGLSR, peptide start residue: 271) (UniProt Q9Y4K4)” the log2 fold change was -0.838. “TNIK (peptide sequence: NHSQRPATEQLMK, peptide start residue: 273) (UniProt Q9UKE5)” showed a log2 fold change of -0.606.
